Screening data deposited in PubChem BioAssay by National Center for Advancing Translational Sciences (NCATS).
TDP1 cell CPT – qHTS for Inhibitors of human tyrosyl-DNA phosphodiesterase 1 (TDP1): qHTS in cells in presence of CPT; chicken DT40 Tdp1-/-;hTDP1 cells + 20 nM CPT, ATP luminescence, 48 h; Potency, µM (top dose mostly 46.2 µM), inactives show top-dose activity change, negative = growth inhibition, usual class: inhibitors; 420,000 compounds, 12% hits; AID 686979, 2013; note: potency is the fitted concentration of half-maximal effect; nearly all actives have a fitted effect of over 55% in size
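Chicken DT40 Tdp1-/- cells complemented with human TDP1, 400 cells/well, exposed to compounds plus 20 nM camptothecin for at least 48 h at 37 C; viability read as ATP content by CellTiter-Glo luminescence.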
IL1B secr inh – qHTS for Inhibitors of Inflammasome Signaling: IL-1-beta AlphaLISA Primary Screen. activity change, % at 57.5 µM. THP-1 LPS/ATP IL-1B secretion, AlphaLISA, 16 h; stronger effect = lower value. 360,000 compounds, 4.7% hits; in the data active = activity change below about -50%; inconclusive = mostly about -30% to -49%
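Secreted IL-1B measured by AlphaLISA bead assay after 16 h compound exposure of THP-1 cells; compounds (final up to 57.5 uM) added 1 h before LPS (250 ng/mL) and ATP (1.25 mM) stimulation; lower signal means less secretion.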
ELG1 DNA repair – qHTS screen for small molecules that inhibit ELG1-dependent DNA repair in human embryonic kidney (HEK293T) cells expressing luciferase-tagged ELG1; HEK293T ELG1-luciferase reporter, luminescence, 16 h; DNA damage induced by 5-fluorouridine; Potency, µM (doses to about 46.1 µM), for the others: at the top dose activity change, negative = inhibition, usual class: inhibitors; 330,000 compounds, 2.3% hits; AID 504467, 2011; note: potency is the fitted concentration of half-maximal effect; nearly all actives have a fitted effect of over 55% in size
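Luminescence from the luciferase reporter, measured 30 min after ONE-Glo reagent at room temperature, was the read-out. Beforehand, 2,000 cells per well were exposed for 16 hr at 37 °C to 5-fluorouridine together with compound or vehicle.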
Giardia killer – Small Molecules that selectively kill Giardia lamblia: qHTS. Giardia lamblia trophozoite viability. activity change, % at 7.66 µM, hits read low. 340,000 compounds, 0.15% hits. AID 540267, 2011; in the data active = activity change below about -80%; inconclusive = between about -30% and that limit;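 note: parasites exposed to compound for two days anaerobically before the ATP read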
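Luminescent ATP signal served as the viability read-out, measured 15-30 min after adding ATP detection reagent to trophozoites that had been incubated with compounds for 48 hrs at 37 deg C anaerobically at 100 cells/well.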
TDP1 cell noCPT – qHTS for Inhibitors of human tyrosyl-DNA phosphodiesterase 1 (TDP1): qHTS in cells in absence of CPT | DT40 Tdp1-/- hTDP1 cells, no CPT, ATP luminescence, 48 h | Potency, µM (highest dose often 46.2 µM), for the others: at the top dose activity change, negative = growth inhibition, actives largely listed as inhibitors | 420,000 compounds, 15% hits | AID 686978, 2013; note: potency is the fitted concentration of half-maximal effect; nearly all actives have a fitted effect of over 55% in size
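Cells were dispensed at 400 per well, compounds added by pin tool, plates incubated ≥48 hr at 37 °C, then CellTiter-Glo added for 30 min at room temperature before luminescence reading. Line: DT40 Tdp1-/- complemented with hTDP1; camptothecin omitted.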
TDP1 block – qHTS Assay for Inhibitors of Tyrosyl-DNA Phosphodiesterase (TDP1); recombinant TDP1, AlphaScreen DNA substrate cleavage; Potency, µM (doses to about 130 µM), for the others: at the top dose activity change, negative = inhibition, hits mostly inhibitors; 350,000 compounds, 0.28% hits; note: potency is the fitted concentration of half-maximal effect; nearly all actives have a fitted effect of over 40% in size
Target sequence (Q9NUW8 whole entry, looked up): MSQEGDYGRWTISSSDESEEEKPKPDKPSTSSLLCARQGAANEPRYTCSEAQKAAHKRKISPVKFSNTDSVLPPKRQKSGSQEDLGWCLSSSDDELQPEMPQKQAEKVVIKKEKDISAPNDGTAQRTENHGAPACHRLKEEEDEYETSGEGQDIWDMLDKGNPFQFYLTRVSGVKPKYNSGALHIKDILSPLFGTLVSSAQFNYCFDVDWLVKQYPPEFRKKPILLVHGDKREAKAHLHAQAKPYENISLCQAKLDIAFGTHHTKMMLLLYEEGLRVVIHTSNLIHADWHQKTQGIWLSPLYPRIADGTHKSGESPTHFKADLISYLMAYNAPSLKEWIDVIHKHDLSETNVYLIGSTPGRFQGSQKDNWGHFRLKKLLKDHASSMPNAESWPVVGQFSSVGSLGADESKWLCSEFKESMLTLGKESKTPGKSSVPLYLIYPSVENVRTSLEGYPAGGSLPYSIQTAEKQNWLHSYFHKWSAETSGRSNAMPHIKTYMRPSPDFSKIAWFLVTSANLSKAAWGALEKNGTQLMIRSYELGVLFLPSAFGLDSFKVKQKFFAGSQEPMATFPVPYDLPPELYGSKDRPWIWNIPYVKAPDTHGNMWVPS
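Recombinant E. coli-expressed Tdp1 (1 nM) preincubated with compound 15 min at RT, then 5'-biotin/3'-phosphotyrosine-FITC DNA substrate (15 nM) added for 5 min. AlphaScreen beads (10 ug/ml) added, 10 min RT; tyrosine-FITC cleavage read as signal loss.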
Numbers without * were called inactive; i = inactive; ? = inconclusive; nt = no result given; [ ] = remark or other dose. An excerpt weighted towards active compounds, which were near 19% of everything screened. Unless noted, calls come from the whole dose curve; as a rule, active = well fitted curve in the direction sought with a large enough effect; inconclusive = small, poorly fitted or top-dose-only effect, or another doubt; inactive = no such curve, though single readings can be large; an effect the other way counts as inactive or inconclusive. % is set by controls: 0 for no effect and ±100 for the full control effect.

SMILES	TDP1 cell CPT	IL1B secr inh	ELG1 DNA repair	Giardia killer	TDP1 cell noCPT	TDP1 block
O=C(COc1ccc(F)cc1F)Nc1cccnc1	-6%	-29	?	1	13%	1%
COc1cccc(C(=O)NCC(c2ccc3c(c2)OCO3)N2CCN(C)CC2)c1 (stereo not given)	-13%	nt	nt	nt	-22%	3%
Cc1ccc(OCC(=O)c2cc(C)c(C)cc2C)c([N+](=O)[O-])n1	3.7µM*	36	?	-10	8.2µM*	-5%
COc1ccc(CN(C)C(=O)c2cccc(S(=O)(=O)NCc3ccccc3)c2)cc1F	-11%	9	nt	nt	8%	nt
Cc1nn(CC(=O)NCCc2ccccc2)c(=O)c2nn(-c3ccccc3)c(C)c12	-9%	nt	nt	nt	-21%	4%
CCN1c2ccccc2-c2nc3ccccc3n2C1c1cccs1 (stereo not given)	23µM*	21	-19%	11	13µM*	-3%
C=CCN1C(c2ccc(OCC)cc2)=CS/C1=C(\C#N)c1nnc2n1CCCCC2	?	-4	?	-17	29µM*	6%
COc1cccc2c1C(=O)C=C(C)C2=O	2.9µM*	-100*	?	-3	4.6µM*	5%
CC(=O)c1ccc(NC2=NS(=O)(=O)c3ccccc32)cc1	4%	nt	nt	nt	-14%	2%
CNc1c(NC(=O)C2CCC(C)CC2)c(=O)oc2ccccc12 (stereo not given)	-15%	-8	14%	9	-2%	79µM*
c1ccc(C2[C@H]3CN(Cc4cccnc4)[C@H](c4ccccc4)C34CC2(c2ccccc2)C4)cc1 (stereo not given in full)	?	25	-2%	3	15µM*	15%
COc1ccc(CNn2c(C)nc3ccccc3c2=O)cc1	-27%	0	-21%	6	?	0%
N#C/C(=C\c1ccc(-c2ccc(C(=O)O)cc2)o1)C(=O)Nc1ccc(F)cc1	?	-9	19%	8	12µM*	nt
O=C(CCN1C(=O)S/C(=C\C=C\c2ccccc2)C1=O)Nc1ccc(O)cc1	-18%	-12	?	16	?	0%
O=C(NC1CCCC1)O[C@@H]1C(=O)c2cc(Br)ccc2O[C@H]1c1ccc2c(c1)OCO2	nt	nt	nt	nt	nt	8%
CCCCNC(=O)c1cc(-c2ccccc2)sc1N	15µM*	?	nt	nt	16µM*	nt
COc1ccc(-n2c(=O)c3c4c(sc3n3c(SC(C)C)nnc23)COC(C(C)C)C4)cc1 (stereo not given)	?	nt	nt	nt	?	2%
Cc1sc2ccccc2[n+]1C	4µM*	nt	nt	nt	3.2µM*	nt
CCn1c(=O)cc(SCC(=O)Nc2cc(OC)c(OC)c(OC)c2)c2ccccc21	23µM*	-6	0%	17	?	-2%
Cc1ccc(CNC(=O)c2ccc3c(c2)N(Cc2cccc(C)c2)C(=O)CS3)cc1	?	nt	nt	nt	21µM*	-3%
COc1ccc2c(c1)c(=O)oc1cc(OCC(=O)N3CCc4ccccc4C3)ccc12	?	-2	-18%	-1	?	13µM*
O=C(N/N=C/c1ccc2c(c1)OCO2)c1cc(-c2ccccc2)nc2ccccc12	21µM*	1	?	14	10µM*	1%
Cc1ccc(-n2cccc2/C=C2\C(=N)N3N=C(c4ccco4)SC3=NC2=O)cc1	?	-6	3%	?	5%	56µM*
CC1CCN(c2oc(-c3ccco3)nc2S(=O)(=O)c2ccccc2)CC1	-8%	-53*	-1%	-4	?	10%
Cc1ccc(S(=O)(=O)N2C3CCCCC3O[C@H]2CC(=O)c2ccccc2)cc1 (stereo not given in full)	9%	-3	nt	nt	?	nt
SMILES	TDP1 cell CPT	IL1B secr inh	ELG1 DNA repair	Giardia killer	TDP1 cell noCPT	TDP1 block
CCOc1ccc(-c2nnc(SCC(=O)c3ccccc3)n2-c2ccccc2)cc1	?	nt	nt	nt	6.5µM*	1%
COc1ccc2cc(Br)ccc2c1CC(=O)NCCCN1CCOCC1	-22%	?	nt	3	?	nt
COCCNCc1ccc(C(C)C)cc1	-22%	10	?	31	-18%	8%
CN1CCN(C(=O)c2cccc(-c3cnc4cnc(-c5ccccc5Oc5ccccc5)cn34)c2)CC1	18µM*	-57*	nt	nt	13µM*	nt
CN1CCN(c2ccc(C(CC(N)=O)NC(=O)c3ccccc3)cc2[N+](=O)[O-])CC1 (stereo not given)	4%	15	0%	-8	-22%	nt
O=C(Nc1ccc2c(c1)N(S(=O)(=O)c1cccs1)CCC2)c1c(F)cccc1F	?	-8	?	-6	16µM*	nt
CCOC(=O)c1c(-c2ccccc2)csc1NC(=O)CSc1nncs1	23µM*	0	?	0	16µM*	5%
Cc1ccc(S(=O)(=O)N/N=C\c2ccc3c(c2)OCO3)c(C)c1	?	4	-18%	14	-9%	7%
CC(C(c1cccs1)c1c(N)n(C)c(=O)n(C)c1=O)[N+](=O)[O-] (stereo not given)	-5%	-21	-9%	-1	?	-2%
Nc1c(C(=O)Nc2ccccc2)nnn1-c1ccc2c(c1)OCCO2	-8%	-60*	?	-12	?	0%
Cc1cccc(Cn2c(=O)n(CCc3ccccc3)c(=O)c3sc4ccccc4c32)c1	-3%	nt	nt	nt	-11%	4%
O=C(Nc1nc2ccc3ccccc3c2s1)c1ccc(N2CCCCC2)c([N+](=O)[O-])c1	?	-14	?	11	?	4%
CCc1ccccc1NC(=O)CN1C(=O)c2ccccc2Sc2ncccc21	-13%	nt	nt	nt	?	-3%
CCOc1cc(C2NN=C(c3ccc(C)cc3)S2)ccc1O (stereo not given)	6.5µM*	-5	?	-13	5.2µM*	5%
O=C(O)c1ccccc1NC(=O)C(c1ccccc1)c1ccccc1	-5%	55	nt	0	-12%	nt
Cn1c(NCc2ccccc2F)nc2cc(-c3ccsc3)sc2c1=O	?	3	nt	nt	23µM*	nt
